Assay results taken from the supplement of paper PMC6555819.

Tests used:
Test in all cases: PBM binding z-score (relative to random genomic background probes); higher = stronger binding; sequences stand for … in GC…GCGATTGACAGCGTAGAATGAAGG
[1] = system: PPARg:RXRa DBDmut IVT, anti-RXR (DBD mutation: RXRa K156A/R161A, NR concentration 270 nM, RXRa partner concentration 90 nM)
Procedure, shortened: (§1)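 For binding z-scores, the reference was random background probes on custom Agilent 4×180K protein-binding microarrays. These arrays were incubated 1 h with ligand-free nuclear receptor dimers in PBS pH 7.4, 2% milk, 0.02% Triton X-100, 1 mM DTT, 0.2 mg/mL BSA and 0.4 mg/ml salmon testes DNA. Fluorescence was scanned after antibody detection of each partner (one per run) and regression-normalized.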

[2] = system: PPARg:RXRa IVT, anti-PPARg (NR concentration 270 nM, RXRa partner concentration 90 nM)
Procedure, shortened: as §1

[3] = system: PPARg DBDmut:RXRa IVT, anti-PPARg (DBD mutation: PPARg1 K132A/R137A, NR concentration 270 nM, RXRa partner concentration 90 nM)
Procedure, shortened: as §1

[4] = system: PPARg DBDmut IVT, anti-PPARg (DBD mutation: PPARg1 K132A/R137A, NR concentration 270 nM)
Procedure, shortened: as §1

[5] = system: PPARg homodimer (NR concentration 180 nM)
Procedure, shortened: as §1

[6] = system: PXR:RXRa (NR concentration 270 nM, RXRa partner concentration 90 nM)
Procedure, shortened: as §1

[7] = system: PXR homodimer (NR concentration 270 nM)
Procedure, shortened: as §1

[8] = system: RARa:RXR (NR concentration 270 nM, RXRa partner concentration 90 nM)
Procedure, shortened: as §1

[9] = system: RARa homodimer (NR concentration 270 nM)
Procedure, shortened: as §1

[10] = system: RARb:RXRa (NR concentration 270 nM, RXRa partner concentration 90 nM)
Procedure, shortened: as §1

[11] = system: RARb homodimer (NR concentration 270 nM)
Procedure, shortened: as §1

[12] = system: RARg:RXRa (NR concentration 270 nM, RXRa partner concentration 90 nM)
Procedure, shortened: as §1

[13] = system: RARg homodimer (NR concentration 270 nM)
Procedure, shortened: as §1

[14] = system: RXRa DBDmut IVT, anti-RXR (DBD mutation: RXRa K156A/R161A, NR concentration 90 nM)
Procedure, shortened: as §1

[15] = system: RXRa homodimer (NR concentration 180 nM)
Procedure, shortened: as §1

[16] = system: THRa:RXRa (NR concentration 90 nM, RXRa partner concentration 90 nM)
Procedure, shortened: as §1

[17] = system: THRa homodimer (NR concentration 90 nM)
Procedure, shortened: as §1

[18] = system: VDR homodimer (NR concentration 270 nM)
Procedure, shortened: as §1

| Sequence | PBM binding z-score [1] | PBM binding z-score [2] | PBM binding z-score [3] | PBM binding z-score [4] | PBM binding z-score [5] | PBM binding z-score [6] | PBM binding z-score [7] | PBM binding z-score [8] | PBM binding z-score [9] | PBM binding z-score [10] | PBM binding z-score [11] | PBM binding z-score [12] | PBM binding z-score [13] | PBM binding z-score [14] | PBM binding z-score [15] | PBM binding z-score [16] | PBM binding z-score [17] | PBM binding z-score [18] |
| --- | --- | --- | --- | --- | --- | --- | --- | --- | --- | --- | --- | --- | --- | --- | --- | --- | --- | --- |
| CCTTGGAGGACAGAAGGTCAGAGCTGTCCGCTTT | 0.658 | 1.17 | -1.14 | -2.25 | 1.98 | 1.69 | 0.0669 | 2.36 | 0.737 | 3.29 | 3.56 | 3.54 | 3.38 | 0.276 | 1.95 | 2.22 | 0.0306 | 0.62 |
| GCGACTGGGGCAGAGCAGGTTACCATAAGGTTGG | 3.52 | 2.22 | -0.693 | -0.694 | -0.578 | -0.201 | -0.162 | -0.103 | -0.568 | 0.569 | 0.826 | 0.0864 | 0.288 | -0.613 | 0.225 | 1.64 | -0.115 | -0.654 |
| AGAATGAGGTTACCAAAGATCAAGGAAACGCTTG | 3.78 | 3.43 | 0.922 | 0.563 | 0.97 | 2.06 | -0.325 | 2.48 | -0.42 | 2.25 | 0.992 | 2.37 | 1.88 | 1.13 | 2.85 | 3.03 | 0.74 | 0.375 |
| CAAACTAGGTCAAAAGTCAAAGTCGAGCCAACCA | 8.48 | 8.18 | 0.975 | 1.19 | 1.78 | 2.68 | -0.0368 | 4.56 | 0.778 | 3.78 | 2.64 | 4.67 | 4.23 | 1.61 | 5.2 | 2.55 | 0.407 | 0.387 |
| ACAGACAGGTGAGTCAAGGTAACTCAGCTGGACG | 0.393 | 0.646 | -0.696 | -0.663 | -0.248 | 0.238 | -0.645 | 0.569 | -0.253 | 0.669 | 0.0236 | 0.322 | 0.586 | -0.585 | 0.518 | 3.73 | 0.299 | -0.203 |
| TCTTGTAGATCAATAGATGTTAAGAAAGTGCGCT | 1.57 | 0.386 | 0.918 | 1.19 | -0.501 | 0.533 | 0.037 | 0.616 | 0.125 | -0.26 | -0.256 | 0.00708 | 0.206 | 0.767 | 0.395 | -0.118 | -0.769 | -0.147 |
| CTACCAAGGTGAGCAAGGTCGTTGATTACTATTC | 1.33 | 1.62 | -0.318 | -0.00619 | 0.031 | 1.79 | 0.655 | 1.44 | -0.327 | 1.64 | 1.65 | 0.951 | 0.78 | 0.939 | 1.03 | 2.77 | 1.29 | 1.42 |
| GGAACGAGGGCATTCGAGTTGAGAGCATGGCGAT | 3.26 | 2.42 | -0.0251 | -0.828 | -0.126 | 3.24 | 0.951 | 0.847 | -0.731 | 1.99 | 0.91 | 1.14 | 1.31 | 2.99 | 1.05 | 3.58 | -0.815 | 2.68 |
